Experimental findings from PubChem BioAssay (EPA / NIEHS) are described below.

The structures appear in SMILES notation. Values joined by “and” are separate entries in the source; they are usually repeats but may differ in a detail not shown here. Equal values may be shown once. Inconclusive results are not listed. A structure can be active in one record and inactive in another. Active and inactive are the calls of the source. Rule for the calls, unless noted: active = hit-call score of the fitted dose curve at least 0.9, where 1 is the maximum; inactive = score below 0.9.

Assay [1] in a line: ATG_NFI_CIS: Attagene CIS-FACTORIAL HepG2 Assay for human Nuclear Factor I (NFI) (AID 2282989). To be noted: HepG2 cis-regulatory reporter, NFI response element transcription; actives raise or lower the signal. The essentials: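 HepG2 cells transiently transfected with cis-element-driven multiplexed reporter transcription units, dosed for 24 h. Reporter mRNA quantified by RT-PCR, fluorescent labelling, HpaI digestion and capillary electrophoresis; bidirectional fit versus DMSO baseline.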

The target in assay [2] is Myc proto-oncogene protein (Homo sapiens) (UniProt P01106). The experiment in a line: ATG_Myc_CIS: Attagene CIS-FACTORIAL HepG2 Assay for human Myelocytomatosis (Myc) Proto-Oncogene Transcription Factor (AID 2282990). To be noted: HepG2, Attagene cis-reporter transcription factor activity; actives raise or lower the signal. The gist of the method:
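Read-out: fluorescent reporter mRNA fragments resolved by capillary electrophoresis after RT-PCR. Human HepG2 liver cells carried transfected cis-element reporter units and were dosed for 24 h. Gain or loss of signal fitted relative to DMSO baseline.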

Assay [3] can be described thus: ATG_NF_kB_CIS: Attagene CIS-FACTORIAL HepG2 Assay for human Nuclear Factor Kappa B (NF-kB) (AID 2282991). To be noted: HepG2 Attagene cis-factorial NF-kB reporter mRNA; actives raise or lower the signal. The essentials:
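Endogenous transcription factor activity in HepG2 was captured via cis-regulated reporter constructs; after 24 h dosing, reporter mRNA was reverse-transcribed, amplified, fluorescently labelled and sized by capillary electrophoresis, with activity fitted bidirectionally relative to DMSO.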

Assay [4] is described as follows: ATG_NRF2_ARE_CIS: Attagene CIS-FACTORIAL HepG2 Assay for human Nuclear Factor Erythroid 2 Related Factor 2 (NFR2) response to Antioxidant Response Elements (ARE) (AID 2282992).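 For AC50: reporter mRNA level measured by RT-PCR and capillary electrophoresis fluorescence.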 The note with it: HepG2 Attagene ARE/NRF2 reporter, transcription factor activity; actives raise or lower the signal. The gist of the method:
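Readout: reporter mRNA quantified by RT-PCR plus FAM-labelled primer extension, HpaI digestion and capillary electrophoresis, 24 h after dosing transfected HepG2 cells. Gain or loss of signal is fitted bidirectionally against DMSO baseline.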

Assay [5] can be described thus: ATG_Oct_MLP_CIS: Attagene CIS-FACTORIAL HepG2 Assay for human Octamer-Binding Transcription Factor (Oct) (AID 2282993). The note with it: HepG2 Attagene cis-factorial Oct reporter, mRNA; actives raise or lower the signal. The essentials: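 HepG2 cells transiently transfected with cis-promoter-driven multiplexed reporter transcription units, dosed for 24 h. Reporter mRNA quantified by RT-PCR, fluorescent labelling, HpaI digestion and capillary electrophoresis; bidirectional fits versus DMSO baseline.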

In assay [6] the target is Cellular tumor antigen p53 (Homo sapiens) (UniProt P04637). The experiment in a line: ATG_p53_CIS: Attagene CIS-FACTORIAL HepG2 Assay for human p53 Transcription Factor (AID 2282994). The note with it: HepG2 p53 cis-element reporter, Attagene mRNA; actives raise or lower the signal. The gist of the method: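 Read-out: reporter mRNA by RT-PCR plus capillary electrophoresis with fluorescence detection. Human HepG2 liver cells carried transfected multi-reporter cis-element constructs, dosed 24 h. Gain or loss of signal fitted bidirectionally against DMSO control.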
Sequence of Cellular tumor antigen p53 (Homo sapiens) (P04637 whole entry, looked up): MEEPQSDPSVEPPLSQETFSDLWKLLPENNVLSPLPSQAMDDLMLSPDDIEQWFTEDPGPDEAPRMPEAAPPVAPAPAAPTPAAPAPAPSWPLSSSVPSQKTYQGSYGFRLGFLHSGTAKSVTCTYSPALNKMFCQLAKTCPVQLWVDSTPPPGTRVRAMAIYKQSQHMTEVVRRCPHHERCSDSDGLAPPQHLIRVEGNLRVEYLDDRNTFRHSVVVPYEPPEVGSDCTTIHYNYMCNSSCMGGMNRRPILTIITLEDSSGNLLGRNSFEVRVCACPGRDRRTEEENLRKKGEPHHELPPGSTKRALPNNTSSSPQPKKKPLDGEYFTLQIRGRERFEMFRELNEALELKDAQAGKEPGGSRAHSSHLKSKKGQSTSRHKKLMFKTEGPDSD

A short description of assay [7]: BSK_3C_TissueFactor: BioMAP Diversity Plus: 3C Assay for Tissue Factor Biomarker Activity (AID 2282997). The note with it: BioMAP 3C HUVEC, tissue factor biomarker readout; actives raise or lower the signal. The essentials: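 Cells used were primary human umbilical vein endothelial cells. They were dosed with chemical, and after 24 h Tissue Factor was quantified by ELISA. Curves were fitted bidirectionally with DMSO as baseline.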

Assay [8] in a line: BSK_3C_uPAR: BioMAP Diversity Plus: 3C Assay for Urokinase-type plasminogen activator receptor (uPAR) Biomarker Activity (AID 2282998). The note with it: BioMAP 3C HUVEC, uPAR biomarker ELISA; actives raise or lower the signal. The essentials:
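Human umbilical vein endothelial primary cells were exposed to test chemical for 24 h. Cell-surface uPAR was then quantified by ELISA, and responses were fitted bidirectionally against DMSO as negative control and baseline.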

The nature of assay [9]: BSK_4H_Eotaxin3: BioMAP Diversity Plus: 4H Assay for Eotaxin 3 Biomarker Activity (AID 2283000).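 For outcome: CCL26 protein level quantified by ELISA in parallel with SRB cytotoxicity check.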 To be noted: primary human endothelial cells (HUVEC); actives raise or lower the signal. The essentials:
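Endothelial primary cells (human umbilical vein) exposed to compound for 24 h. ELISA detection of Eotaxin-3.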

The target of assay [10] is human Peroxisome Proliferator-activated Receptor alpha (PPARa), PPARA (gene 5465) (UniProt Q07869). The experiment in a line: ATG_PPARa_TRANS: Attagene TRANS-FACTORIAL HepG2 Assay for human Peroxisome Proliferator-activated Receptor alpha (PPARa) (AID 2283001; active = hit-call score of the fitted dose curve at least 0.9, where 1 is the maximum). The essentials: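 Transient HepG2 transfection, GAL4-UAS reporters, NR-Gal4 chimeras; 24 h compound exposure. Readout: reporter transcripts by RT-PCR, 6-FAM primer extension, HpaI digest, capillary electrophoresis. Positive direction vs DMSO baseline.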
Sequence of human Peroxisome Proliferator-activated Receptor alpha (PPARa), PPARA (gene 5465) (Q07869 whole entry, looked up, the tested form may be a part): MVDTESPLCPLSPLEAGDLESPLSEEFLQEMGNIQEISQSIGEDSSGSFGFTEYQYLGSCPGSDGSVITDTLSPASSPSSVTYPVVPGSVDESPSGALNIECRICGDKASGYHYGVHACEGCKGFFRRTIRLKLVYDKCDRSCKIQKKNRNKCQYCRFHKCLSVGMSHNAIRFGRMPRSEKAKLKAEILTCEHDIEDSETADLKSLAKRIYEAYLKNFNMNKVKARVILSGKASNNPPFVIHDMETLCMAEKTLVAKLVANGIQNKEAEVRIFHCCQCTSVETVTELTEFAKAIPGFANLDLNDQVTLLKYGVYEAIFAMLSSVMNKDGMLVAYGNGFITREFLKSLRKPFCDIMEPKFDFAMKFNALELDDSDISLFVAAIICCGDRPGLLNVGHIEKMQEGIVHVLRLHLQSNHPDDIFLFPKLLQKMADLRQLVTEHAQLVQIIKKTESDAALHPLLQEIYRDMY

Sequence of Myc proto-oncogene protein (Homo sapiens) (P01106 whole entry, looked up, the tested form may be a part): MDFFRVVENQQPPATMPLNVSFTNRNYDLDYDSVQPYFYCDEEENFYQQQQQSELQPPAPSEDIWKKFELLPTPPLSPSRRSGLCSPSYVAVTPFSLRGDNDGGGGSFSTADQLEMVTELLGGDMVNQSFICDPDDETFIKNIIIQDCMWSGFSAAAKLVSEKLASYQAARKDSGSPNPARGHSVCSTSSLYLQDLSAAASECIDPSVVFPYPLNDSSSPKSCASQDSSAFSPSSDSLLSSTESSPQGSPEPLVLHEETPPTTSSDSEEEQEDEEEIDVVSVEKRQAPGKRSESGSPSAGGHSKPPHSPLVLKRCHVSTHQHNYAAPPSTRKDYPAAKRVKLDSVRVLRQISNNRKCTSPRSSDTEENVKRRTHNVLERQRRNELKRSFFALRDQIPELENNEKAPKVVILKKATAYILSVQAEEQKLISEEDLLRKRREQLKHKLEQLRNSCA

In the case of `O=C1CCCN1CCO`, the compound was classed as inactive in assay [1], in [2], in assay [3], in assay [4], in [5] and in assay [6]. In addition, the result in assay [7], in assay [8] and in assay [9] was inactive.

For `CC1(C)[C@H]2CC[C@]1(C)C(=O)C2`, the outcome in assay [1], in assay [2], in assay [3], in assay [4], in assay [5] and in assay [6] was inactive.

Consider `CN1C(=O)N(C)C(O)C1O` (stereo unspecified), for which the compound was classed as inactive in [1], in assay [2], in assay [3], in assay [4], in assay [5] and in assay [6]. The result in assay [7], in assay [8], in [9] and in [10] was inactive.

Regarding `CNC(=S)N(C)C`, the result in [1], in assay [2], in assay [3], in assay [4], in assay [5] and in assay [6] was inactive.

As to `O=C(Cl)c1cc(C(=O)Cl)cc(C(=O)Cl)c1`, the compound was called inactive in assay [1], in assay [2], in assay [3], in assay [5] and in [6]. Moreover, the AC50 in assay [4] is 158 µM (active); in assay [7], 12.2 µM (active); in [8], 10.2 µM (active); in [9] it was 25.8 µM (active).

As for `CCCC(=O)OCc1ccccc1`, the result in assay [1], in assay [2], in assay [3], in [4], in [5] and in [6] was inactive.

In the case of `O=C(c1ccc(O)cc1)c1ccc(O)cc1O`, the compound was classed as inactive in [1], in assay [2], in assay [3], in [5], in assay [7] and in assay [8]. The call in assay [10] was inactive. For the same compound, the AC50 in [4] is 100 µM (active); in [6], 100 µM (active); in assay [8], 15.9 µM (active); in assay [9] it was 13.9 µM (active) and 20 µM (active).

`CC(C)(c1cc(Br)c(OCCO)c(Br)c1)c1cc(Br)c(OCCO)c(Br)c1`: the AC50 was 45.1 µM (active) in assay [1]; 18.6 µM (active) in [4]; 17.7 µM (active) in assay [5]; 7 µM (active) in [6]; 16.2 µM (active) in assay [7]; 16.2 µM (active) in assay [8]. Also, in [9], the AC50 is 8.31 µM (active). For the same compound, the compound was classed as inactive in assay [2] and in assay [3].

For `CCCCNc1ccc(NCCCC)c2c1C(=O)c1ccccc1C2=O`, the result in [1], in [2], in [3], in assay [5], in assay [6] and in assay [7] was inactive. The outcome in assay [8] and in [9] was inactive. Further, in assay [4], the AC50 is 1.47 µM (active).

For the compound `N#[N+]c1ccc2c(S(=O)(=O)[O-])cccc2c1O`, the compound was called inactive in assay [1], in [2], in assay [3], in assay [4], in [5] and in assay [6]. Moreover, the result in assay [7], in assay [8], in assay [9] and in assay [10] was inactive.

For `O=C1c2ccccc2C(=O)C1c1nc2ccccc2c(Br)c1O`, the compound was classed as inactive in assay [1], in assay [2], in assay [5] and in [6]. Besides, the half-maximal activity concentration (AC50) in assay [3] was 28.4 µM (active); in [4], 1.83 µM (active).

`C=C1C2CCC(C2)C1(C)C` (stereo unspecified): the result in assay [1], in assay [2], in assay [3], in [4], in assay [5] and in assay [6] was inactive.

Consider `CC(C)(C)c1ccc(OC(=O)c2ccccc2O)cc1`, for which the compound was called inactive in assay [1], in assay [2], in assay [3], in assay [4], in assay [5] and in assay [6]. Moreover, the call in [10] was inactive.

In the case of `C#CC1(O)CC[C@H]2[C@@H]3CCC4=CCCC[C@@H]4[C@H]3CC[C@@]21C` (stereo partly specified), the compound was classed as inactive in assay [1], in assay [2], in [3] and in [5]. Further, the AC50 in [4] was 22 µM (active); in assay [6] it was 33.4 µM (active); in [7], 8.34 µM (active); in assay [8], 9.84 µM (active); in assay [9], 11.1 µM (active).

Turning to `c1c[nH]cn1`, the compound was classed as inactive in assay [1], in assay [2], in [3], in [4], in assay [5] and in assay [6].

In the case of `O=C1CCCCCCCCCCC(=O)OCCO1`, the result in [1], in [2], in [3], in [4], in assay [5] and in [6] was inactive. In addition, the result in assay [10] was inactive.

Regarding `CC(C)COC(=O)C=Cc1ccccc1`, the outcome in [1], in assay [2], in assay [3], in assay [5], in assay [6] and in assay [10] was inactive. In addition, the AC50 in assay [4] is 18.4 µM (active).

For the compound `NC(=O)NNC(N)=O`, the compound was called inactive in assay [1], in assay [2], in assay [3], in assay [4], in assay [5] and in [6]. The result in assay [10] was inactive.

For the compound `O=C(C=Cc1ccccc1)OCc1ccccc1`, the call in assay [1], in assay [2], in [3], in assay [5], in assay [6] and in assay [10] was inactive. For the same compound, in assay [4], the AC50 was 34.4 µM (active).

Regarding `CC=CCO`, the result in [1], in assay [2], in assay [3], in assay [4], in assay [5] and in assay [6] was inactive. In addition, the compound was classed as inactive in assay [10].

Take `CCCCCCCCC(=O)OCC`: the result in assay [1], in [2], in [3], in [5], in assay [6] and in [10] was inactive. Moreover, in assay [4], the AC50 is 47.4 µM (active).

Take `C1=CCCC1`: the compound was called inactive in assay [1], in [2], in assay [3], in assay [4], in [5] and in assay [6]. The compound was classed as inactive in assay [10].

As for `C=C(C)C(=O)OCC(C)C`, the compound was classed as inactive in assay [1], in assay [2], in [3], in assay [4], in [5] and in [6]. In addition, in [10], the outcome was inactive.

For the compound `Cc1cnc(NC(=O)C2=C(O)c3ccccc3S(=O)(=O)N2C)s1`, the compound was classed as inactive in [1], in [2], in assay [3], in assay [4], in assay [5] and in assay [6]. Moreover, the compound was called inactive in assay [10].

On to `CCCCC/C=C\CCC=O`, for which the compound was classed as inactive in assay [1], in [2], in [3], in assay [4], in assay [5] and in assay [6]. The compound was called inactive in assay [10].

As to `CCCCOCCOC(=O)COc1nc(Cl)c(Cl)cc1Cl`, the call in assay [1], in assay [2], in [3], in [4], in [5] and in assay [6] was inactive. Also, in [10], the call was inactive.

One may read the AC50 as the midpoint of the concentration-response curve, whichever way the signal moves.
